Measurements taken from the supplement of paper PMC11732987, “Enantioselective OTUD7B fragment discovery through chemoproteomics screening and high-throughput optimisation” (Communications Chemistry, 2025).

Tests used:
Assay in all cases: log2 ratio of Biotin-Ahx-Ub-VS probe labelling (fragment/DMSO); higher = less target engagement (more negative = stronger competition), active = hit call of the paper (q ≤ 0.05, log2 ratio ≤ -1)
Conditions in all cases: compound concentration: 200 uM; treatment time: 3 h
USP9X = USP9X (UniProt Q93008)
In short: (§1)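 HEK293T lysate (495 µg per sample, in Tris/CHAPS/IGEPAL buffer with protease inhibitors) was exposed in triplicate for 3 h to fragment at 200 µM or to vehicle, then to Biotin-Ahx-Ub-VS at 0.5 µM final for 1 h. Labelled DUBs were enriched on NeutrAvidin, digested with LysC and trypsin, and analysed by diaPASEF LC-MS/MS. Spectronaut label-free quantities were normalised to the global median, and values are average log2 ratios of fragment over vehicle from an unpaired t-test. Only proteins with ≥2 unique peptides were used.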

UniProt O00487 = target: UniProt O00487
In short: as §1

UniProt O00507 = target: UniProt O00507
In short: as §1

UniProt P51784 = target: UniProt P51784
In short: as §1

UniProt Q5T2D3 = target: T1, UniProt Q5T2D3
T1 sequence (whole entry): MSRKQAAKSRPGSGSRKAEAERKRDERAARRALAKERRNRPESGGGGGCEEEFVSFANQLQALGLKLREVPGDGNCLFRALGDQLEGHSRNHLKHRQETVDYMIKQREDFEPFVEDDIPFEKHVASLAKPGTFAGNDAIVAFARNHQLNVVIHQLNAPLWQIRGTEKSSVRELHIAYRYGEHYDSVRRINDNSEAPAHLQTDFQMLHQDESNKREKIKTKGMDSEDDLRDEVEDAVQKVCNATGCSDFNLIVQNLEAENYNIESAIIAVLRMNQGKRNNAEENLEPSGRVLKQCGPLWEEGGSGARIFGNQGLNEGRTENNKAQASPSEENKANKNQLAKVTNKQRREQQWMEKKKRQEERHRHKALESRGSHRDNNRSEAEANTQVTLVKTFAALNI
In short: as §1

UniProt Q8TE49 = target: T2, UniProt Q8TE49
T2 sequence (whole entry): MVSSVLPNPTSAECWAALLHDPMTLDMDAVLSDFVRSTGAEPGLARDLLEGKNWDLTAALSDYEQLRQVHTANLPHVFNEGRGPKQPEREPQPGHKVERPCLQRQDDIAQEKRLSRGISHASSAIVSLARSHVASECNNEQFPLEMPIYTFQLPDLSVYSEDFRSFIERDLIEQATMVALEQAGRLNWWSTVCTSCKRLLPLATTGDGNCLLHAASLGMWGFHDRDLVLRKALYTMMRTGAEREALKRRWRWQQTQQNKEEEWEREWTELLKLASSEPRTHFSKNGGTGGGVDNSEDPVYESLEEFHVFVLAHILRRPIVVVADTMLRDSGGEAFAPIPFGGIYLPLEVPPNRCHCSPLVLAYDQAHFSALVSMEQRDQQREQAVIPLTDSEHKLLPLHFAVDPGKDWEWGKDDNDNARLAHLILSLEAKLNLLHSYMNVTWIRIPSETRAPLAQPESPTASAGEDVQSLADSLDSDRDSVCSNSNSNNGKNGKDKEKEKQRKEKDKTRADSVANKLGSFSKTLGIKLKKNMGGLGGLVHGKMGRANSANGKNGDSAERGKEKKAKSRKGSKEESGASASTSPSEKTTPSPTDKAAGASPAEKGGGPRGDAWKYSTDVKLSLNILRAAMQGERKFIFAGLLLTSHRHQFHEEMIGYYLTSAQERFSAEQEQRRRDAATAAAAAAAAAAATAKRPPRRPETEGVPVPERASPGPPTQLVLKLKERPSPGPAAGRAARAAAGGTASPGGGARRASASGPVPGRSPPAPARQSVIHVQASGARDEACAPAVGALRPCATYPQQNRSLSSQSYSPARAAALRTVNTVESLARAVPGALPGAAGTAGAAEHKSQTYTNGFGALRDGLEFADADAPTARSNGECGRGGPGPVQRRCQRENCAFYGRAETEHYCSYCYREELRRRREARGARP
In short: as §1

UniProt Q9P2H5 = target: T3, UniProt Q9P2H5
T3 sequence (whole entry): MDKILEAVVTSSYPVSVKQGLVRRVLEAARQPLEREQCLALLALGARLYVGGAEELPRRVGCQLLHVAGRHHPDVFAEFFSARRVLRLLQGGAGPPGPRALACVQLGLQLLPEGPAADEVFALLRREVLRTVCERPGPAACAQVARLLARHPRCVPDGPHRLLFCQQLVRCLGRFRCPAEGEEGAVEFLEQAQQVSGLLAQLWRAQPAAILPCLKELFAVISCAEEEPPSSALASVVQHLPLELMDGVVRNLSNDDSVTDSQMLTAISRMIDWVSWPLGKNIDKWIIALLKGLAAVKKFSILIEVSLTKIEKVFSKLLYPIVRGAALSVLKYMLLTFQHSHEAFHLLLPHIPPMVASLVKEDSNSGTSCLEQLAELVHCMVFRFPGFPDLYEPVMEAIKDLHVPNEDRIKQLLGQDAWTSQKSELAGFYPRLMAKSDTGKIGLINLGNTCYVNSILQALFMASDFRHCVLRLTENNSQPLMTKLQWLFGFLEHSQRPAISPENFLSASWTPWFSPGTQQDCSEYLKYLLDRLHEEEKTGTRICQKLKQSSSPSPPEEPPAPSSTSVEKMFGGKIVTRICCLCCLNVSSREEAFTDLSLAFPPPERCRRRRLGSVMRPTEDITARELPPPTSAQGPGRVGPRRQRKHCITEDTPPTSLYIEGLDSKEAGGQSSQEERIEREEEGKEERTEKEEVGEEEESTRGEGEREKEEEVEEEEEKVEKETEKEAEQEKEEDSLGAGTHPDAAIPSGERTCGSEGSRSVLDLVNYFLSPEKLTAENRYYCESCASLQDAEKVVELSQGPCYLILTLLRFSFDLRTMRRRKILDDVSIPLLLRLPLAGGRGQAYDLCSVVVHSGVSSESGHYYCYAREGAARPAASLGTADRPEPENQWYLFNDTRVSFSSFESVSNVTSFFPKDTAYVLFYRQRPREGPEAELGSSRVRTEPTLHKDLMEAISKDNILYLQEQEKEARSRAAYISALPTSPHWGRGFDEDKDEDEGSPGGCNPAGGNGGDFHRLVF
In short: as §1

UniProt Q9UGI0 = target: T4, UniProt Q9UGI0
T4 sequence (whole entry): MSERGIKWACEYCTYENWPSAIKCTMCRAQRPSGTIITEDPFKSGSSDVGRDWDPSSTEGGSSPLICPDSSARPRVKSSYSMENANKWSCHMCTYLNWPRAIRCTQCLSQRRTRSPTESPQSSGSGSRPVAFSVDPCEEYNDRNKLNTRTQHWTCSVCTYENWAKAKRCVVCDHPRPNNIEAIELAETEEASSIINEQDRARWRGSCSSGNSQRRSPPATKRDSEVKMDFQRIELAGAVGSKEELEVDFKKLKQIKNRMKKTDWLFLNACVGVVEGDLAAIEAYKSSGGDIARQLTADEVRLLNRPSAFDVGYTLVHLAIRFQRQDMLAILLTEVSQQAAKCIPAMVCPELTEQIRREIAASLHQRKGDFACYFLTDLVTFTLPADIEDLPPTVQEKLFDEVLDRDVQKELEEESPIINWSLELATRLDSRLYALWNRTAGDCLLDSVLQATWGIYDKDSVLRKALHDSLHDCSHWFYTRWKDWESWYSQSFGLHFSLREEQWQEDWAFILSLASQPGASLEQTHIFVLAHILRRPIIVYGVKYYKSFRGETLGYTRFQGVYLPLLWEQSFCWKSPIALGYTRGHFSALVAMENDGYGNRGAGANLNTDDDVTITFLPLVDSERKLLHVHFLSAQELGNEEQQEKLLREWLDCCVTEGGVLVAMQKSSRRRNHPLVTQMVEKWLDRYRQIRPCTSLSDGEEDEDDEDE
In short: as §1

YOD1 = target: T5, YOD1 (UniProt Q5VVQ6)
T5 sequence (whole entry): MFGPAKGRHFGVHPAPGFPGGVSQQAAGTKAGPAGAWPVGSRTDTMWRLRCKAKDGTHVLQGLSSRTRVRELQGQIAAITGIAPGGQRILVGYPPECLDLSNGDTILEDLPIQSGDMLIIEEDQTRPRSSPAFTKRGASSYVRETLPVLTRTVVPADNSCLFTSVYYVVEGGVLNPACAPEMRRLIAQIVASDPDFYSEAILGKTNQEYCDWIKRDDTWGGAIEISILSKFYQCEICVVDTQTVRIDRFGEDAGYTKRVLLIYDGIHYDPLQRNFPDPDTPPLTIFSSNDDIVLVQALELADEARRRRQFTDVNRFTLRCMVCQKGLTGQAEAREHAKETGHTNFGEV
In short: as §1

Measured: log2 ratio of Biotin-Ahx-Ub-VS probe labelling

Sequence of USP9X (Q93008 whole entry, the tested form may be a part): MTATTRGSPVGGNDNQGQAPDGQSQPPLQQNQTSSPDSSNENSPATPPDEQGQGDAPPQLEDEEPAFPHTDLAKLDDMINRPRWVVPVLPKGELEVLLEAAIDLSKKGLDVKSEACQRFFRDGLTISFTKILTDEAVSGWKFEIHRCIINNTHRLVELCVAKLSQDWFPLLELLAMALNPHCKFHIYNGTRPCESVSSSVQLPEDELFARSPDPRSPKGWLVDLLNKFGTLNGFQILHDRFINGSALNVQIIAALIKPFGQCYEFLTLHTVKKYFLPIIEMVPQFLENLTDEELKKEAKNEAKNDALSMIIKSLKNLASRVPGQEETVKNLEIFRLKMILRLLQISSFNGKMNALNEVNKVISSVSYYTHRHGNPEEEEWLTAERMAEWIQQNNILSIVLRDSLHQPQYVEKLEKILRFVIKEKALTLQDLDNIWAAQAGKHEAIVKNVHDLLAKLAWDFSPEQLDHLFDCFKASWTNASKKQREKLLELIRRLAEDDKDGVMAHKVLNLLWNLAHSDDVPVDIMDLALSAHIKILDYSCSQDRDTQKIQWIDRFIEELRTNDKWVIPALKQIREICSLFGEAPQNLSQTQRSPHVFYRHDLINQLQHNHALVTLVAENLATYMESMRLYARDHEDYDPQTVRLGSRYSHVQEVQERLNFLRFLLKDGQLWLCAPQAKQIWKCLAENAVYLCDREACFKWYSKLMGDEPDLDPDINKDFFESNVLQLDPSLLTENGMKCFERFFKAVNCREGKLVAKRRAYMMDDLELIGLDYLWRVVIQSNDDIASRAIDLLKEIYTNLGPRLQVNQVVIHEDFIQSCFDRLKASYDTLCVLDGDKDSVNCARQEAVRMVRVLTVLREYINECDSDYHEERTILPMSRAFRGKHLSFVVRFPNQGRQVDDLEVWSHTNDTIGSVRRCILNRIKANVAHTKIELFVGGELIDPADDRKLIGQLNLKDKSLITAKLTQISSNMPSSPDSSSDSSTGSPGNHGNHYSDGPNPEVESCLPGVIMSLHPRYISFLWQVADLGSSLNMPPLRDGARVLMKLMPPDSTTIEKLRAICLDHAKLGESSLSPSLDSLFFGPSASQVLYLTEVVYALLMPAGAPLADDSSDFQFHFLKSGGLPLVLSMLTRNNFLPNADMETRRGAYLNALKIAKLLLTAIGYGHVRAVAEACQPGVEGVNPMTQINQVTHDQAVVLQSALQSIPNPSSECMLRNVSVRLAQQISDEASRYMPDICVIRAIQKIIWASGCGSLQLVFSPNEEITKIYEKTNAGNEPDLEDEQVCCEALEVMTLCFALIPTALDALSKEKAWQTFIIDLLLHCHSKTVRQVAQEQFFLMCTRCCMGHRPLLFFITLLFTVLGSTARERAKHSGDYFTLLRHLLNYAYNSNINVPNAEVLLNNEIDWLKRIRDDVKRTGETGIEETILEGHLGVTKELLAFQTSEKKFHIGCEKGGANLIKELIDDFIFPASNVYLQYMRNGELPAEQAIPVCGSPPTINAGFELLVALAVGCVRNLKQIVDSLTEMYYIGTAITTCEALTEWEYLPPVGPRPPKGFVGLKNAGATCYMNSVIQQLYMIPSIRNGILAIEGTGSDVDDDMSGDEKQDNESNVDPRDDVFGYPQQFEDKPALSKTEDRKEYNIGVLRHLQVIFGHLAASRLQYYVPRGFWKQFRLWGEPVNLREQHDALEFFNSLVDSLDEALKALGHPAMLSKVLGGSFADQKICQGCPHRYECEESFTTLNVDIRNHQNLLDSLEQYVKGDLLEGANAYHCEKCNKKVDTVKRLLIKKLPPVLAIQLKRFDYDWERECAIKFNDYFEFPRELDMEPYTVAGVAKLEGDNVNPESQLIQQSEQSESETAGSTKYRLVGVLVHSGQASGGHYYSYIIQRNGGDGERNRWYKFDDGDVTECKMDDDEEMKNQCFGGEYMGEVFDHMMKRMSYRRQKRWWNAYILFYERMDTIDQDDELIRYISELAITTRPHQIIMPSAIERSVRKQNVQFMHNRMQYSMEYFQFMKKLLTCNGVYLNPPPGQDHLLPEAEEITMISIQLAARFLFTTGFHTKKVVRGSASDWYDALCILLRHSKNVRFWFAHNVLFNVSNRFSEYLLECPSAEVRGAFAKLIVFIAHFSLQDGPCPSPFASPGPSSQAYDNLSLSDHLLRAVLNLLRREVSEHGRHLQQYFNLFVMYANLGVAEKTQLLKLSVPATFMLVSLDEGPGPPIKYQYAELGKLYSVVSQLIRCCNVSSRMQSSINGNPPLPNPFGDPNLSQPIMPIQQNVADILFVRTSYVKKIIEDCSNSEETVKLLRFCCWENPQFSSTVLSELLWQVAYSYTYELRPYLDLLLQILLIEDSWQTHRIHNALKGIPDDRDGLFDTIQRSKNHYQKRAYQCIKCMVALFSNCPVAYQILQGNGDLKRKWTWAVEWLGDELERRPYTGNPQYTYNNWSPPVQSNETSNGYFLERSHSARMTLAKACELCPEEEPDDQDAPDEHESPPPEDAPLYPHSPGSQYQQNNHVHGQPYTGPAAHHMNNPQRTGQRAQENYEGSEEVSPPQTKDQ
Sequence of UniProt O00507 (O00507 whole entry): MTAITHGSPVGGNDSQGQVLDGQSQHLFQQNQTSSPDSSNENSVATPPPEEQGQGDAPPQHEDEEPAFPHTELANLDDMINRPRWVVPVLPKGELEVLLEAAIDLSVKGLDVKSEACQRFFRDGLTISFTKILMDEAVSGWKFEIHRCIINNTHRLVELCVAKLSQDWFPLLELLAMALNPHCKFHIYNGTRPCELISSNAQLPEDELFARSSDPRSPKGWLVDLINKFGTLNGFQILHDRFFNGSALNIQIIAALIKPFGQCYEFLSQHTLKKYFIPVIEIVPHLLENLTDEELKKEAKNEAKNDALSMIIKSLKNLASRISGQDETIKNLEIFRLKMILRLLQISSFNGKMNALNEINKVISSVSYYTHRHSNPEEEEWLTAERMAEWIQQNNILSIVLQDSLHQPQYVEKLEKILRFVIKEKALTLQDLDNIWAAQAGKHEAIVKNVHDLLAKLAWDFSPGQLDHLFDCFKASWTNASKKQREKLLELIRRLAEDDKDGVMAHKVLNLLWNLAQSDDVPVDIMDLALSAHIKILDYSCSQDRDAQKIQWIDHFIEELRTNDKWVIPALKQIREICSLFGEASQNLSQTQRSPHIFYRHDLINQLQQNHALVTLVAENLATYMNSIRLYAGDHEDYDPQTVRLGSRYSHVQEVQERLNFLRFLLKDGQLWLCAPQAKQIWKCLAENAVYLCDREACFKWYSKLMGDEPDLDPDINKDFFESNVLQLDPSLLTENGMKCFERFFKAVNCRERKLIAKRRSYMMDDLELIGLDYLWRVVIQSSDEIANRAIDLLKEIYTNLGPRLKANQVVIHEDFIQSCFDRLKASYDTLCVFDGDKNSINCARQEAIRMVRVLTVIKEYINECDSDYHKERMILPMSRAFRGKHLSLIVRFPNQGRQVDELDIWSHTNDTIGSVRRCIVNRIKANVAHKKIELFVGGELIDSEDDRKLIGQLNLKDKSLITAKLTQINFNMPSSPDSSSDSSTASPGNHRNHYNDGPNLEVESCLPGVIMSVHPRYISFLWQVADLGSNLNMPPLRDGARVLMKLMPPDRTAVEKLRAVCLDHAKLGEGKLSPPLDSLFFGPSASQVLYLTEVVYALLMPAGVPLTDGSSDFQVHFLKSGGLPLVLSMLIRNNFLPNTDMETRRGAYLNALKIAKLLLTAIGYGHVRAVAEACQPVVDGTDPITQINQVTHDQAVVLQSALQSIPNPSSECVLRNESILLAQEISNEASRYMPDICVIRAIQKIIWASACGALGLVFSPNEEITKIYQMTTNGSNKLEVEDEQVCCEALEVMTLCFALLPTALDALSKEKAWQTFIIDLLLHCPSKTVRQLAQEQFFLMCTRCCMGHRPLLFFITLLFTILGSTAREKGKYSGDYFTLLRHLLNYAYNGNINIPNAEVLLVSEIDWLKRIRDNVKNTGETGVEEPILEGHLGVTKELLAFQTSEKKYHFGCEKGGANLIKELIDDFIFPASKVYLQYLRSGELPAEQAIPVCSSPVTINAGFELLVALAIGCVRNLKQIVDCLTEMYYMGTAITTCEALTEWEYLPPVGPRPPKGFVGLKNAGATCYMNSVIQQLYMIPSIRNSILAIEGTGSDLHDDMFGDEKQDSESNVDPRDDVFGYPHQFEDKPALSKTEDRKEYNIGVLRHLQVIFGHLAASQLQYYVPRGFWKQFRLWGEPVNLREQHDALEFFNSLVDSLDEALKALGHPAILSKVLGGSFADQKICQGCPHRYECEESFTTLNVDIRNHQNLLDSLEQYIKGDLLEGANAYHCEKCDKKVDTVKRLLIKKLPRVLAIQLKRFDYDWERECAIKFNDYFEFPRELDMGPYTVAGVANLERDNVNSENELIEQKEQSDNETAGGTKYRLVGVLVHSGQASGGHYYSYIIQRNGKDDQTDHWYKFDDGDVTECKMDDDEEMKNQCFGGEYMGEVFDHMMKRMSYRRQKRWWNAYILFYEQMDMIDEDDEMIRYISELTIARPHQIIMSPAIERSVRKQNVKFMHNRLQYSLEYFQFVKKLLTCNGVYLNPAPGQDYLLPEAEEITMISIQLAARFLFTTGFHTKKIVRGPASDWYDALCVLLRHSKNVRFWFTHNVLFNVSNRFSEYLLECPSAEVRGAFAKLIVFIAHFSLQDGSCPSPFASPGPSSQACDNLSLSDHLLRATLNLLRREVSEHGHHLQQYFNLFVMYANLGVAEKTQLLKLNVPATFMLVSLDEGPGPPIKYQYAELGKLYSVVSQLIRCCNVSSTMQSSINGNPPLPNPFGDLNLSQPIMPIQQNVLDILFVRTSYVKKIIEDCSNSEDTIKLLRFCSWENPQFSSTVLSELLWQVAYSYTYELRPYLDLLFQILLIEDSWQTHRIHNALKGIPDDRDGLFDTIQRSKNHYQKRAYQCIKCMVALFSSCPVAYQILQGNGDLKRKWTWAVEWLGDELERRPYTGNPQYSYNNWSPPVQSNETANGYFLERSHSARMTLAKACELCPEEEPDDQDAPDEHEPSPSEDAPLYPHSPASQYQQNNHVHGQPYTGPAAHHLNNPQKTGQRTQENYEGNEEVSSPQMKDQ

O=C(CCl)NCc1ccc(N2CCOCC2)c(F)c1
inactive: USP9X -0.078 | UniProt O00487 0.0665 | UniProt O00507 0.631 | UniProt P51784 0.16 | UniProt Q5T2D3 -0.134 | UniProt Q8TE49 -0.275 | UniProt Q9P2H5 -0.291 | UniProt Q9UGI0 -0.051 | YOD1 0.276
